Measured values from PubChem BioAssay AID1159580 (chemical genetic matrix, 2015).
Where “and” joins values, the source holds several entries; their conditions need not be identical. Identical values can stand only once. About 2,000 (36%) of roughly 5,500 compounds were called active. Inconclusive results (about 18%) are left out. Rule as the data show it: active = normalized growth mostly below about 0.91 (no sharp cut-off); inconclusive = no clear call, values can overlap the other calls; inactive = mostly above about 0.92. The list shows a part of the results.

Test: chemical genetic growth profiling, strain panel (AID 1159580);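 also: tested at 20 µM; growth read once vehicle control cultures reached saturation at 30 °C; 1 = growth at the plate median or of vehicle wells; lower values mean less growth of the strain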
Conditions: S. cerevisiae deletion strains, growth OD

Measured: normalized growth

COc1cc(O)c2c(=O)cc(C)oc2c1CC=C(C)C
0.78 (active) and 0.962 (inactive): locus YJL095W, strain BCK1, stronger effect = lower value
inactive: locus YAL021C, strain ccr4, stronger effect = lower value 0.99 | locus YAL026C, strain drs2, stronger effect = lower value 0.996 | locus YAL030W, strain snc1, stronger effect = lower value 0.967 | locus YBL061C, strain skt5, stronger effect = lower value 0.96 | locus YBR009C, strain hhf1, stronger effect = lower value 0.917 | locus YBR021W, strain FUR4, stronger effect = lower value 0.9 | locus YBR023C, strain chs3, stronger effect = lower value 0.941 | locus YBR171W, strain sec66, stronger effect = lower value 0.968 | locus YBR229C, strain ROT2, stronger effect = lower value 0.93 | locus YBR231C, strain swc5, stronger effect = lower value 0.98 | locus YBR279W, strain paf1, stronger effect = lower value 0.991 | locus YCL011C, strain gbp2, stronger effect = lower value 0.962 | locus YCL016C, strain dcc1, stronger effect = lower value 0.953 | locus YCL069W, strain vba3, stronger effect = lower value 0.997 | locus YCR088W, strain abp1, stronger effect = lower value 0.982 | locus YDL005C, strain med2, stronger effect = lower value 1.03 | locus YDL040C, strain nat1, stronger effect = lower value 0.986 | locus YDL101C, strain DUN1, stronger effect = lower value 0.954 | locus YDL185W, strain tfp1, stronger effect = lower value 0.929 | locus YDR001C, strain nth1, stronger effect = lower value 0.979 | locus YDR069C, strain doa4, stronger effect = lower value 0.97 | locus YDR150W, strain NUM1, stronger effect = lower value 0.946 | locus YDR159W, strain sac3, stronger effect = lower value 0.959 | locus YDR297W, strain sur2, stronger effect = lower value 0.967 | locus YDR334W, strain swr1, stronger effect = lower value 0.984 | locus YDR335W, strain msn5, stronger effect = lower value 0.986 | locus YDR388W, stronger effect = lower value 0.943 | locus YEL003W, strain gim4, stronger effect = lower value 0.957 | locus YEL037C, strain rad23, stronger effect = lower value 0.984 | locus YEL061C, strain CIN8 (second series), stronger effect = lower value 0.993 | locus YEL061C, strain CIN8, stronger effect = lower value 0.941 | locus YER015W, strain faa2, stronger effect = lower value 0.977 | locus YER016W, strain bim1, stronger effect = lower value 0.965 | locus YER110C, stronger effect = lower value 0.947 | locus YER111C, strain swi4, stronger effect = lower value 1.01 | locus YER155C, strain BEM2 (second series), stronger effect = lower value 0.903 | locus YER155C, strain BEM2, stronger effect = lower value 0.928 | locus YFR010W, strain ubp6, stronger effect = lower value 1 | locus YGL078C, strain dbp3, stronger effect = lower value 0.971 | locus YGL167C, strain pmr1, stronger effect = lower value 0.952 | locus YGL173C, strain kem1, stronger effect = lower value 0.982 | locus YGL227W, strain vid30, stronger effect = lower value 1 | locus YGL240W, strain doc1, stronger effect = lower value 0.987 | locus YGL248W, strain PDE1, stronger effect = lower value 0.898 | locus YGL253W, strain hxk2, stronger effect = lower value 0.99 | locus YGR078C, strain PAC10, stronger effect = lower value 0.874 | locus YGR135W, strain pre9, stronger effect = lower value 1 | locus YGR252W, strain gcn5, stronger effect = lower value 0.839 | locus YHR027C, strain rpn1, stronger effect = lower value 0.985 | locus YHR030C, strain SLT2, stronger effect = lower value 0.95 | locus YHR079C, strain IRE1 (second series), stronger effect = lower value 0.949 | locus YHR079C, strain IRE1, stronger effect = lower value 0.953 | locus YHR094C, strain hxt1, stronger effect = lower value 0.941 | locus YHR142W, strain chs7, stronger effect = lower value 0.884 | locus YHR200W, strain rpn10, stronger effect = lower value 0.952 | locus YIL073C, strain SPO22, stronger effect = lower value 0.849 | locus YJL092W, strain hpr5, stronger effect = lower value 0.985 | locus YJL115W, strain asf1, stronger effect = lower value 1.02 | locus YJL134W, strain LCB3, stronger effect = lower value 0.946 | locus YJL154C, strain vps35, stronger effect = lower value 1 | locus YJL164C, strain tpk1, stronger effect = lower value 0.941 | locus YJL166W, strain qcr8, stronger effect = lower value 0.967 | locus YJL168C, strain set2, stronger effect = lower value 0.965 | locus YJL187C, strain SWE1 (second series), stronger effect = lower value 0.943 | locus YJR043C, strain POL32, stronger effect = lower value 0.87 | locus YJR066W, strain TOR1, stronger effect = lower value 0.929 | locus YKL009W, strain mrt4, stronger effect = lower value 0.897 | locus YKL068W, stronger effect = lower value 0.945 | locus YKL085W, strain MDH1 (second series), stronger effect = lower value 0.936 | locus YKL085W, strain MDH1, stronger effect = lower value 0.936 | locus YKL160W, strain elf1, stronger effect = lower value 0.945 | locus YKR026C, strain gcn3, stronger effect = lower value 0.986 | locus YKR091W, strain srl3, stronger effect = lower value 0.978 | locus YLL001W, strain dnm1, stronger effect = lower value 0.982 | locus YLL026W, stronger effect = lower value 0.974 | locus YLL041C, strain sdh2, stronger effect = lower value 0.96 | locus YLR027C, strain aat2, stronger effect = lower value 0.972 | locus YLR039C, strain RIC1, stronger effect = lower value 0.797 | locus YLR058C, strain SHM2, stronger effect = lower value 0.912 | locus YLR102C, strain apc9, stronger effect = lower value 0.945 | locus YLR221C, strain rsa3, stronger effect = lower value 0.942 | locus YLR258W, strain gsy2, stronger effect = lower value 0.972 | locus YLR262C, strain YPT6, stronger effect = lower value 0.674 | locus YLR342W, strain FKS1, stronger effect = lower value 0.929 | locus YLR357W, strain rsc2, stronger effect = lower value 1.06 | locus YLR370C, strain arc18, stronger effect = lower value 0.97 | locus YLR384C, strain iki3, stronger effect = lower value 0.991 | locus YML016C, strain PPZ1, stronger effect = lower value 0.944 | locus YML120C, strain ndi1, stronger effect = lower value 0.976 | locus YML124C, strain tub3, stronger effect = lower value 0.945 | locus YMR078C, strain ctf18, stronger effect = lower value 0.919 | locus YMR125W, strain sto1, stronger effect = lower value 0.997 | locus YMR129W, stronger effect = lower value 0.979 | locus YMR223W, strain ubp8, stronger effect = lower value 0.911 | locus YMR231W, strain pep5, stronger effect = lower value 1.01 | locus YMR307W, strain GAS1, stronger effect = lower value 0.668 | locus YNL067W, strain RPL9B, stronger effect = lower value 1 | locus YNL153C, strain GIM3, stronger effect = lower value 0.926 | locus YNL183C, strain NPR1, stronger effect = lower value 0.935 | locus YNL209W, strain ssb2, stronger effect = lower value 0.973 | locus YNL248C, strain rpa49, stronger effect = lower value 1.04 | locus YNL250W, strain rad50, stronger effect = lower value 0.977 | locus YNL271C, strain bni1, stronger effect = lower value 0.953 | locus YNL298W, strain CLA4, stronger effect = lower value 0.923 | locus YNL322C, strain KRE1 (second series), stronger effect = lower value 0.998 | locus YNR049C, strain mso1, stronger effect = lower value 0.996 | locus YNR052C, strain pop2, stronger effect = lower value 0.988 | locus YOL012C, strain htz1 0.465 | locus YOR001W, strain rrp6, stronger effect = lower value 0.989 | locus YOR061W, strain CKA2, stronger effect = lower value 0.92 | locus YOR069W, strain VPS5, stronger effect = lower value 0.964 | locus YOR070C, strain gyp1, stronger effect = lower value 0.982 | locus YOR080W, strain dia2, stronger effect = lower value 0.993 | locus YOR083W, strain WHI5, stronger effect = lower value 0.97 | locus YOR106W, strain vam3, stronger effect = lower value 0.971 | locus YOR136W, strain idh2, stronger effect = lower value 0.963 | locus YOR231W, strain MKK1, stronger effect = lower value 0.941 | locus YOR265W, strain rbl2, stronger effect = lower value 0.973 | locus YOR270C, strain vph1, stronger effect = lower value 0.837 | locus YOR290C, strain snf2, stronger effect = lower value 0.941 | locus YOR316C, strain cot1, stronger effect = lower value 0.944 | locus YPL051W, strain arl3, stronger effect = lower value 0.936 | locus YPL078C, strain atp4, stronger effect = lower value 0.959 | locus YPL106C, strain sse1, stronger effect = lower value 0.954 | locus YPL240C, strain hsp82, stronger effect = lower value 0.965 | locus YPL256C, strain CLN2, stronger effect = lower value 0.933 | locus YPR119W, strain clb2, stronger effect = lower value 0.951 | locus YPR141C, strain kar3, stronger effect = lower value 0.93 | locus YPR167C, strain met16, stronger effect = lower value 0.937
active: locus YAL013W, strain DEP1, stronger effect = lower value 0.864 | locus YCL029C, strain bik1, stronger effect = lower value 0.872 | locus YDL035C, strain GPR1, stronger effect = lower value 0.805 | locus YDL074C, strain BRE1, stronger effect = lower value 0.748 | locus YDL192W, strain arf1, stronger effect = lower value 0.814 | locus YDR101C, strain arx1, stronger effect = lower value 0.89 | locus YDR137W, strain rgp1, stronger effect = lower value 0.817 | locus YDR162C, strain NBP2, stronger effect = lower value 0.696 | locus YDR195W, strain ref2 1.17 [resistant] | locus YDR318W, strain mcm21, stronger effect = lower value 0.806 | locus YDR392W, strain spt3, stronger effect = lower value 0.496 | locus YDR502C, strain sam2, stronger effect = lower value 0.909 | locus YER167W, strain BCK2, stronger effect = lower value 0.893 | locus YGL086W, strain mad1, stronger effect = lower value 0.876 | locus YHR013C, strain ard1, stronger effect = lower value 1.21 [resistant] | locus YHR129C, strain ARP1, stronger effect = lower value 0.919 | locus YIL066C, strain RNR3, stronger effect = lower value 0.781 | locus YIL125W, strain kgd1, stronger effect = lower value 0.93 | locus YIR030C, strain dcg1, stronger effect = lower value 0.92 | locus YJL095W, strain BCK1 (second series), stronger effect = lower value 0.905 | locus YJL129C, strain trk1, stronger effect = lower value 0.867 | locus YKR001C, strain vps1, stronger effect = lower value 0.806 | locus YLR113W, strain HOG1, stronger effect = lower value 0.838 | locus YLR262C, strain YPT6 (second series), stronger effect = lower value 0.827 | locus YLR268W, strain sec22, stronger effect = lower value 0.816 | locus YLR320W, strain mms22, stronger effect = lower value 0.83 | locus YLR330W, strain CHS5, stronger effect = lower value 0.811 | locus YLR342W, strain FKS1 (second series), stronger effect = lower value 0.78 | locus YLR371W, strain rom2, stronger effect = lower value 0.831 | locus YLR418C, strain cdc73, stronger effect = lower value 0.628 | locus YML032C, strain rad52, stronger effect = lower value 0.858 | locus YMR058W, strain fet3, stronger effect = lower value 0.845 | locus YMR205C, strain PFK2, stronger effect = lower value 0.849 | locus YNL071W, strain lat1, stronger effect = lower value 0.847 | locus YNL233W, strain BNI4, stronger effect = lower value 0.852 | locus YNL307C, strain MCK1, stronger effect = lower value 0.618 | locus YOL147C, strain pex11, stronger effect = lower value 0.818 | locus YOR144C, strain elg1, stronger effect = lower value 0.919 | locus YOR184W, strain ser1, stronger effect = lower value 0.587 | locus YPR163C, strain tif3, stronger effect = lower value 0.776 | strain wtn01, stronger effect = lower value 0.852
